Results filed as inconclusive are left out. Entries that show only a call come without a potency. Active and inactive are the calls of the source. The call rests on the fitted dose curve; in most records, active means well fitted activation curve with a large enough effect in the repeat runs; inconclusive means weak or mixed curves; inactive means flat fitted curve, though single readings scatter.
Potency means the concentration at half of the fitted maximal effect.

The experiment concerns the target Nuclear receptor subfamily 1 group I member 2 (Homo sapiens) (UniProt O75469). Kind of experiment: Human pregnane X receptor (PXR) activation by small molecules, qHTS assay (AID 1346985). Further: nearly all actives have a fitted effect of over 40% in size. The following applies: DPX-2 HepG2 CYP3A4-luciferase, 24 h; series mostly up to 38.3 µM. An excerpt: National Center for Advancing Translational Sciences [NCATS]
NIH Chemical Genomics Center [NCGC]
U.S. Environmental Protection Agency [EPA]
National Institutes of Environmental Health Sciences [NIEHS]
National Toxicology Program [NTP]
The Pregnane X receptor (PXR), a ligand activated nuclear receptor plays a critical role in the regulation of genes involved in drug metabolism and transporters. Activation of PXR may be involved in the unwanted adverse drug-drug interactions. […] Therefore, identification of compounds with the potential for PXR activation can be of importance in improving the efficacy of drugs with less toxicity and avoiding drug-drug interactions.
DPX-2 (Puracyp, Inc.) cell lines, used for screening against human PXR activation has HepG2 cells co-transfected with a PXR response element and a luciferase construct containing CYP3A4 promoter. Increase in luciferase activity can be used to identify the compounds that activate the PXR pathway.
DPX-2 cells were dispensed at 2,000 cells per well in 5uL of assay medium into white, solid-bottom 1536-well plates using a Multidrop Combi dispenser (Thermo Scientific). The assay plates were incubated at 37C for 5hr before transferring 23nL of test compounds dissolved in DMSO and positive control via Pintool station (Wako). The assay plates were incubated at 37C for 24hr. Then 5ul One-Glo assay reagent (Promega) was added to each plate by a Flying Reagent Dispenser (FRD, Aurora Discovery) and following 30 min incubation at room temperature, luciferase activity was quantified on a ViewLux plate reader (Perkin Elmer).
Background: Quantitative high-throughput screening tests each substance at several concentrations.
With `CCCCOc1ccc(CC(=O)NO)cc1`, the Potency result is “inactive”.

As for `Nc1nc(N)c(-c2ccccc2)s1`, the Potency entry was “inactive”.

Turning to `CCOC(=S)SSC(=S)OCC`, the Potency result is “inactive”.

Turning to `CC(C(=O)O)c1ccc(-c2ccccc2)c(F)c1` (stereo not given), the Potency entry was “inactive”.

For `Cc1ccccc1N=Nc1ccc(N=Nc2c(O)ccc3ccccc23)c(C)c1`, the Potency result is “inactive”.

Consider `CCN(CC)C(C)CN1c2ccccc2Sc2ccccc21` (stereo not given), for which the Potency result was “inactive”.

Regarding `O=C1[C@H](CC[C@H](O)c2ccc(F)cc2)[C@@H](c2ccc(O)cc2)N1c1ccc(F)cc1`, the Potency result was “inactive”.

For `CN(c1nccc(=O)[nH]1)C1CCN(c2nc3ccccc3n2Cc2ccc(F)cc2)CC1`, the Potency result was “inactive”.

`Nc1ccc(C(=O)Nc2ccccc2N)cc1`: the Potency is 11.2 µM (active).

Turning to `O=C(c1ccccc1)c1ccc2n1CCC2C(=O)O` (stereo not given), the Potency entry is “inactive”.

Consider `Cn1c(=O)c2c(ncn2CC(O)CO)n(C)c1=O` (stereo not given), for which the Potency entry is “inactive”.

Turning to `NC[C@H]1O[C@H](O[C@H]2[C@H](O)[C@@H](O[C@H]3O[C@H](CO)[C@@H](O)[C@H](N)[C@H]3O)[C@H](N)C[C@@H]2N)[C@H](O)[C@@H](O)[C@@H]1O`, the Potency result was “inactive”.

For the molecule `CN(C)CC[C@@H](c1ccc(Br)cc1)c1ccccn1`, the Potency result is “inactive”.

As to `CCN(CC)CCc1nc(-c2ccccc2)no1`, the Potency entry was “inactive”.

For `Cn1c(NCCN(CCO)CCCc2ccc([N+](=O)[O-])cc2)cc(=O)n(C)c1=O`, the Potency entry was “inactive”.

For the molecule `CCCCc1cc2ccccc2c(OCCN(C)C)n1`, the Potency entry was “inactive”.

For `CC(Cc1cccc(C(F)(F)F)c1)NCCOC(=O)c1ccccc1` (stereo not given), the Potency entry is “inactive”.

On to `N=C(N=C(N)N)N1CCOCC1`, for which the Potency entry was “inactive”.

Consider `NC(N)=NN=C(/C=C/c1ccc([N+](=O)[O-])o1)/C=C/c1ccc([N+](=O)[O-])o1`, for which the Potency entry is “inactive”.

For the molecule `C=Cc1c(C)c2cc3[nH]c(cc4nc(cc5nc(cc1[nH]2)C(C)=C5CCC(=O)O)C(CCC(=O)O)=C4C)c(C)c3C=C`, the Potency result was “inactive”.

Consider `OC(CCN1CCCCC1)(c1ccccc1)C1CCCCC1` (stereo not given), for which the Potency entry was “inactive”.

As to `CC1(C)[C@H]2CC[C@]1(C)[C@H](O)C2`, the Potency result is “inactive”.

As for `Cc1cc(CC(=O)O)c(C)n1-c1ccc(Cl)cc1`, the Potency entry is “inactive”.

Turning to `CCOc1cc(OCC)c(C(=O)CCC(=O)O)cc1OCC`, the Potency result is “inactive”.

For `CCN1CCC[C@H]1CNC(=O)c1c(OC)ccc(Br)c1OC`, the Potency result is “inactive”.

Consider `CC(=O)O[C@H]1C[C@@H]2CC[C@@H]3[C@H](CC[C@@]4(C)[C@H]3C[C@H]([N+]3(C)CCCCC3)[C@@H]4OC(C)=O)[C@@]2(C)C[C@@H]1N1CCCCC1`, for which the Potency entry is “inactive”.

Consider `NC(N)=N/N=C/c1c(Cl)cccc1Cl`, for which the Potency entry was “inactive”.

In the case of `COc1ccccc1OC(=O)Oc1ccccc1OC`, the Potency entry is “inactive”.

Take `CC(C(=O)O)c1ccc(C(=O)c2ccccc2)s1` (stereo not given): the Potency result was “inactive”.

Consider `CC(C)NCC(O)c1cc(O)cc(O)c1` (stereo not given), for which the Potency result was “inactive”.

Regarding `CC[C@H](C)[C@H](N)C(=O)O`, the Potency entry was “inactive”.

`CC1(C)CCC(C)(C)c2cc(NC(=O)c3ccc(C(=O)O)cc3)ccc21`: the Potency entry was “inactive”.

On to `CN1CCC[C@@H]1c1cccnc1`, for which the Potency result is “inactive”.

Regarding `Cc1c(Cn2ccnc2)c2ccccc2n1CCC(=O)O`, the Potency entry is “inactive”.

On to `Cc1ccc(C(=O)C(C)CN2CCCCC2)cc1` (stereo not given), for which the Potency result is “inactive”.

On to `CCN(CC)CCOc1ccc2c(c1)C(=O)c1cc(OCCN(CC)CC)ccc1-2`, for which the Potency result was “inactive”.

Consider `Oc1ccc(C(O)CNCCCCCCNCC(O)c2ccc(O)c(O)c2)cc1O` (stereo not given), for which the Potency result is “inactive”.

`O=C(O)Cn1c(C(=O)Nc2nc(-c3ccccc3Cl)cs2)cc2ccccc21`: the Potency entry is “inactive”.

For the molecule `O=C(CCN1CCN2CCCC2C1)N1c2ccccc2Sc2ccc(Cl)cc21` (stereo not given), the Potency is 12.6 µM (active).

As for `O=C(O)COC(=O)Cc1ccccc1Nc1c(Cl)cccc1Cl`, the Potency entry is “inactive”.
